Measurements taken from PubChem BioAssay.
The source made the active and inactive calls. Unless noted, the rule behind the calls is not given here.

Assays:
[1] = compound effects on lung adenocarcinoma cell viability – A549, calcein-AM fluorescence, 48 h, basal, profiling panel (AID 1162); settings: higher = more signal; note: test concentration not given here
[2] = compound effects on differentiated 3T3-L1 adipocyte viability – cell-based, 3T3-L1 adipocytes, calcein-AM fluorescence, 48 h, basal, profiling panel (AID 1163); settings: 3T3-L1 adipocytes viability, higher = more signal; note: test concentration not given here
[3] = compound effects on hepatocellular carcinoma cell viability – HepG2, calcein-AM fluorescence, 48 h, basal, profiling panel (AID 1164); settings: higher = more signal; note: test concentration not given here
[4] = compound effects on multiple myeloma cell viability – MM1S, calcein-AM fluorescence, 48 h, basal, profiling panel (AID 1165); settings: higher = more signal;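 note: viability of MM1S multiple myeloma cells under basal unstimulated conditions; test concentration not given here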
[5] = calcein-AM signal in unstimulated myeloma cells – cell-based, calcein-AM fluorescence, 48 h, PK04 Diversity Set, profiling panel (AID 1166); settings: RPMI8226 myeloma viability, higher = more signal;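 note: cells grown under basal conditions without added stimulus; test concentration not given here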
[6] = JC-1 mitochondrial signal, unstimulated HepG2 cells – cell-based, JC-1 fluorescence, 24 h, 100 nL compound, profiling panel (AID 1167); settings: HepG2 mitochondrial potential, higher = more signal; note: test concentration not given here
[7] = JC-1 mitochondrial signal, unstimulated adipocytes – cell-based, JC-1 fluorescence, 3T3-L1 adipocytes, 24 h, 100 nL compound, profiling panel (AID 1168); settings: JC-1 mitochondrial fluorescence, higher = more signal, called active from +8 up or from −8 down; note: test concentration not given here
[8] = JC-1 mitochondrial signal, unstimulated myeloma cells – cell-based, JC-1 fluorescence, RPMI8226, 24 h, 100 nL compound, profiling panel (AID 1169); settings: JC-1 mitochondrial potential fluorescence, higher = more signal; note: test concentration not given here
[9] = JC-1 mitochondrial signal, unstimulated MM1S myeloma – cell-based, JC-1 fluorescence, 24 h, 100 nL compound, profiling panel (AID 1170); settings: MM1S mitochondrial potential, higher = more signal; note: test concentration not given here
[10] = resazurin metabolic signal in A549 cells – cell-based, resazurin fluorescence, 24 h, PK04 Diversity Set, profiling panel (AID 1171); settings: A549 viability, higher = more signal, called active from +8 up or from −8 down; note: test concentration not given here
[11] = resazurin metabolic signal in HepG2 cells – cell-based, resazurin fluorescence, 24 h, PK04 Diversity Set, profiling panel (AID 1172); settings: HepG2 viability, higher = more signal; note: test concentration not given here
[12] = budding yeast growth changes without added modifier – OD600, strain BY4716, 24 h, basal condition, primary screen (AID 1173); settings: S. cerevisiae BY4716 growth, OD600, 24 h; higher = more signal, called active from +8 up or from −8 down
[13] = viability profiling in MM1S myeloma cells – cell-based, resazurin fluorescence, basal, 24 h, PK04 Diversity Set, profiling panel (AID 1174); settings: higher = more signal, called active from +8 up or from −8 down; note: test concentration not given here
[14] = target: Dihydroorotate dehydrogenase (quinone), mitochondrial (Plasmodium falciparum (isolate 3D7)) (UniProt Q08210); experiment: inhibition of P. falciparum DHODH – biochemical, C-terminal His tag, absorbance 600 nm, primary screen (AID 1175); settings: PfDHODH enzyme, DCIP absorbance 600 nm; higher = more signal, called active from +8 up or from −8 down;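 note: recombinant parasite enzyme with a five histidine tag at its C terminus; test concentration not given here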
[15] = inhibition of PAO1 biofilm formation – strain PAO1, LB-PBS medium, absorbance 600 nm, primary screen (AID 1176); note: test concentration not given here; settings: P. aeruginosa PAO1 growth/biofilm, A600, 12 h; higher = more signal
[16] = growth modulation of vineyard yeast isolate – strain RM11-1a, OD600, basal, 24 h, primary screen (AID 1177);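 note: cultures grown under basal conditions with no added stressor; test concentration not given here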; settings: S. cerevisiae RM11-1a growth, OD600, 24 h; higher = more signal, called active from +8 up or from −8 down
[17] = growth of efflux-deficient E. coli DRC39 – strain DRC39, OD650, 24 h, E. coli filamentation inducers, primary screen (AID 1178);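 note: growth measured as culture turbidity by optical density at 650 nm; test concentration not given here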; settings: E. coli DRC39 acrAB, higher = more signal, called active from +8 up or from −8 down
[18] = growth of efflux-deficient E. coli DRC39 – strain DRC39, OD650, 48 h, E. coli filamentation inducers, primary screen (AID 1179);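 note: screen aims at cell division blockers that make cells filament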; settings: E. coli DRC39 delta-acrAB growth, higher = more signal, called active from +8 up or from −8 down
[19] = viability profiling in RPMI8226 myeloma cells – cell-based, resazurin fluorescence, basal, 24 h, PK04 Diversity Set, profiling panel (AID 1180); settings: higher = more signal;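 note: RPMI8826 multiple myeloma cell line at 5000 cells per well; test concentration not given here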
[20] = target: E3 ubiquitin-protein ligase XIAP (Homo sapiens) (UniProt P98170); experiment: small molecules binding XIAP protein – biophysical, small-molecule microarray, fluorescence 635 nm, primary screen (AID 1181); settings: higher = more signal;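 note: score merges 667 nm emission and signal to noise over triplicate slides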
E3 ubiquitin-protein ligase XIAP (Homo sapiens), sequence (P98170 whole entry, looked up): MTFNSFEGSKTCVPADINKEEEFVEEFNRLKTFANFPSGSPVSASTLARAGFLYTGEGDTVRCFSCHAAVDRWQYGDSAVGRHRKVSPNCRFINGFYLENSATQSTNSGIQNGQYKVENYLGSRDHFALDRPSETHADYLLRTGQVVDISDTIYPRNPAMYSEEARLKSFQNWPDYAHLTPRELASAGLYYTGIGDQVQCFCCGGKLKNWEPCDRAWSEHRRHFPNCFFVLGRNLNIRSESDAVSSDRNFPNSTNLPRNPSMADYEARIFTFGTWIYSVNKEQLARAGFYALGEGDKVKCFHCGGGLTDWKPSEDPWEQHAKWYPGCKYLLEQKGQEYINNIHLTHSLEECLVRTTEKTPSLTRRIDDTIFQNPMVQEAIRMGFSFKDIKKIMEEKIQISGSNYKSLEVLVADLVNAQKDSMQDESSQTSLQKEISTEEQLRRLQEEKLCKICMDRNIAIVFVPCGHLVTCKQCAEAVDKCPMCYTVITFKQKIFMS

Dihydroorotate dehydrogenase (quinone), mitochondrial (Plasmodium falciparum (isolate 3D7)), sequence (Q08210 whole entry, looked up): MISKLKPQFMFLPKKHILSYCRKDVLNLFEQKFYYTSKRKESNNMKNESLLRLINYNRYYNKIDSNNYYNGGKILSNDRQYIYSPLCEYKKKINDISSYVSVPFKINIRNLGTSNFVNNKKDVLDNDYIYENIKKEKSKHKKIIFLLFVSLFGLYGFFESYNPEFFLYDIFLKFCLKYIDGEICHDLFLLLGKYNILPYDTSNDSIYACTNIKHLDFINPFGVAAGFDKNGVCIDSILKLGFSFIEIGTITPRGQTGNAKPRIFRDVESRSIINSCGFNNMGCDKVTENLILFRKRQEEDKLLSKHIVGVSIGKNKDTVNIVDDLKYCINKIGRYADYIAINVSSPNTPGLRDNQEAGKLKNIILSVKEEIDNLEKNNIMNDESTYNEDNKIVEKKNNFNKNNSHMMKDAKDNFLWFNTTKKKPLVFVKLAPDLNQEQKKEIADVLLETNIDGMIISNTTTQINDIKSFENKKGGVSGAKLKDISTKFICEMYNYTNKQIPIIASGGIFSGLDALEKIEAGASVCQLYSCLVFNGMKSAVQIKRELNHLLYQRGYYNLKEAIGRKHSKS

SMILES	z-score [1]	z-score [2]	z-score [3]	z-score [4]	z-score [5]	z-score [6]	z-score [7]	z-score [8]	z-score [9]	z-score [10]	z-score [11]	z-score [12]	z-score [13]	composite z-score [14]	z-score [15]	z-score [16]	z-score [17]	z-score [18]	z-score [19]	composite z-score [20]
COc1ccc([Si](C)(C)[C@@H]2[C@@H](CCn3cc([C@H](O)c4ccccc4)nn3)O[C@]3(C(=O)N(Cc4ccc(N5CCC5=O)cc4)c4ccccc43)[C@H]2C)cc1	0.388	1.05	0.944	0.738	-0.23	1.63	1.9 (inactive)	-0.0445	-0.855	0.668 (inactive)	0.606	0.204 (inactive)	-0.189 (inactive)	-0.102 (inactive)	1.36 (inactive)	2.06 (inactive)	1.57 (inactive)	1.18 (inactive)	1.1	-0.239
C=CCNC(=O)[C@H]1[C@@H]2C(=O)O[C@@H](c3ccccc3)[C@@H](c3ccccc3)N2[C@@H](c2ccc(O)cc2)[C@]12C(=O)Nc1ccc(C#CC3(O)CCCCCC3)cc12	-0.0001	0.0111	-1.37	-1.65	-4.08	-2.86	-1.62 (inactive)	-1.25	-0.291	0.421 (inactive)	0.435	-0.989 (inactive)	-0.514 (inactive)	0.19 (inactive)	1.45 (inactive)	-0.596 (inactive)	0.186 (inactive)	-0.11 (inactive)	-0.458	-0.0622
COc1ccc([Si](C)(C)[C@@H]2[C@@H](CC(=O)N3Cc4ccccc4C[C@H]3CO)O[C@]3(C(=O)N(Cc4cccc(N5C(=O)c6cccc7cccc5c67)c4)c4ccccc43)[C@H]2C)cc1	-0.419	1.11	-0.553	-0.428	-1.41	-0.715	1.14 (inactive)	-0.98	-1.36	-1.28 (inactive)	-0.468	0.517 (inactive)	-1.54 (inactive)	-3.83 (inactive)	1.42 (inactive)	0.618 (inactive)	0.226 (inactive)	-0.143 (inactive)	-0.711	-0.253
CC[C@H]1C2=C3C(CC[C@H]4C(OCc5ccc(F)cc5C(F)(F)F)OC[C@](C)([C@@H]34)N(C(=O)OC(C)(C)C)C2)C(COC)C1COC (stereo not given in full)	-0.266	-0.851	0.309	0.0661	-0.307	1.38	-0.159 (inactive)	-0.182	-1.53	-0.515 (inactive)	-0.983	0.9 (inactive)	-1.31 (inactive)	-0.0058 (inactive)	-0.126 (inactive)	0.628 (inactive)	-0.543 (inactive)	0.0886 (inactive)	-0.932	-0.0838
COC(=O)c1c(CC[C@@H](CO)NC(=O)N[C@H](Cn2cc(C3(O)CCCCC3)nn2)C(C)C)oc(C(C)=O)c1C(=O)OC	-0.233	1.36	-0.134	-0.722	0.0074	0.74	0.595 (inactive)	0.355	-0.202	-1.06 (inactive)	-0.752	-3.03 (inactive)	0.679 (inactive)	-4.51 (inactive)	-0.24 (inactive)	-0.834 (inactive)	1.4 (inactive)	0.669 (inactive)	0.0252	-0.102
COc1ccc(NC(=O)O[C@H]2[C@H](OC(=O)Nc3ccccc3)[C@@H](OC(=O)Nc3ccccc3)[C@@H](OC)O[C@@H]2CO)cc1	-1.42	0.635	-1.17	-1.18	-2.26	-0.107	-0.261 (inactive)	-0.765	-1.06	-2.97 (inactive)	-1.58	0.559 (inactive)	-2.86 (inactive)	1.1 (inactive)	0.304 (inactive)	2.89 (inactive)	0.717 (inactive)	-0.141 (inactive)	-1.61	0.131
CCOc1cc(C(O)C2C=CC3C(=O)N(c4ccccc4)C(=O)C3N2Nc2ccc(C#N)cc2)ccc1O (stereo not given)	-0.403	-0.958	0.264	-1.49	-1.01	-2.67	-1.55 (inactive)	0.674	-0.443	-0.883 (inactive)	-1.79	-0.0687 (inactive)	-1.71 (inactive)	0.45 (inactive)	0.888 (inactive)	0.093 (inactive)	-0.523 (inactive)	-0.245 (inactive)	-1.4	-0.0438
C=C(C)[C@@H]1CC=C(C(O)C2C=CC3C(=O)N(c4ccccc4)C(=O)C3N2Nc2ccccc2F)CC1 (stereo not given in full)	-0.644	-0.466	0.27	-2.18	0.123	-1.05	-1.74 (inactive)	-0.872	-0.043	-0.35 (inactive)	-0.91	0.966 (inactive)	-0.773 (inactive)	1.63 (inactive)	1.51 (inactive)	2.01 (inactive)	-0.96 (inactive)	-0.829 (inactive)	-1.09	0.0806
